# The whole screen tested about 290,000 compounds, of which about 3,000 (1%) were called active. The sample holds actives, similar compounds and a random draw of the others, so the mix is not that of the screen. Values without a mark were called inactive. No stated cut-off is given here; in the data, active means inhibition mostly above about 36% (no sharp cut-off); inactive means mostly below about 34%.
# Assay: inhibition of NOD1-driven NF-kB reporter – cell-based, luminescence, uHTS, primary screen (AID 1578);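 further: HEK-293T reporter cells stimulated with the NOD1 agonist gamma-tri-DAP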
# Conditions: NOD1-driven NF-kB luciferase reporter cells, at 4 µM, hits give high values
row,SMILES,inhibition
1,O=C(N/N=C/c1ccc([N+](=O)[O-])o1)c1ccc(O)cc1,6.8%
2,COCC1CCN(C(=O)c2cc(COc3ccc(OC)c4ccccc34)on2)C1 (stereo not given),-73.2%
3,Cc1nc(Cl)c(C(=O)NCc2ccccc2)c(C)c1Cl,-37.4%
4,O=C(Nc1ccccc1NC(=O)c1ccc(F)cc1)c1ccc(F)cc1,5.1%
5,CSc1ccccc1-c1n[nH]c(=S)o1,-15%
6,CCOC(=O)N/N=C/c1c(C)c(C(=O)c2ccc(F)cc2)n2ccccc12,48.9% (active)
7,Cc1ccc(-c2cc(NC(=O)CCl)n(-c3ccccc3)n2)cc1,16%
8,N#CC(Cc1cccc(CC(C#N)(c2ccccc2)c2ccccc2)c1)(c1ccccc1)c1ccccc1,4.8%
9,Cc1ccc(Sc2cc(NCCCO)c([N+](=O)[O-])c3nonc23)cc1,2.1%
10,CCN(CC1CCCN(CCc2cccc(F)c2)C1)C(=O)c1ccc(CSC)o1 (stereo not given),-11%
11,CCCn1nnnc1SCC(=O)N1CCCc2ccccc21,-20%
12,O=C(O)CCn1[nH]c(=O)c2ccccc2c1=O,-7.7%
13,CCCCN(C)Cc1c(C)[nH]c2c(Cl)cccc2c1=O,-15%
14,CC(C)OC(=O)CSc1nc2c(cc1C#N)CCCCC2,111% (active)
15,Cc1ccc(NC(=O)CSc2nc(N)c3c4c(sc3n2)CSC(C)(C)C4)cc1,22.5%
16,O=C(/C=C/Nc1ccc(Br)cc1F)c1ccccc1,27.6%
17,CCOC(=O)N1CCN(C(=O)c2cccc(F)c2)CC1,-43.9%
18,O=C(Nc1ccccc1)C12CC3CC(C1)CC(n1cnc([N+](=O)[O-])n1)(C3)C2,1.9%
19,CCOC(=O)C1=C(CSc2nc3ccccc3s2)NC(=O)NC1c1ccc(OC)cc1 (stereo not given),67.5% (active)
20,CCc1nnc(NC(=O)CCC(=O)NC2CCCc3ccccc32)s1 (stereo not given),-15.7%
21,Cc1cc(-n2c(C)cc(C(=O)CCl)c2C)no1,46.4% (active)
22,CN(c1ccccc1)c1ccc(/C=C(\C#N)c2nnc3n2CCCCC3)cc1[N+](=O)[O-],78.8% (active)
23,Cc1ccc(-c2nnn(Cc3nc(N)nc(N4CCOCC4)n3)n2)cc1,5.1%
24,O=S(=O)(Nc1cccc(-c2cn3cccnc3n2)c1)c1ccc(F)cc1,-1.4%
25,O=C(COc1ccc2c3c(c(=O)oc2c1)CCC3)Nc1ccc(CN2CCOCC2)cc1,-11.6%

row,SMILES,inhibition
1,CCOC(=O)/C(=N/Nc1ccccc1)N1CCCc2ccccc21,90.5% (active)
2,Cc1ccc(-c2nnn(CC(=O)N(Cc3ccccc3F)C(C(=O)NC3CCCC3)c3ccncc3)n2)o1 (stereo not given),-44.1%
3,CCOC(=O)c1ccc(N2C(=O)C(C)=C(C)C2=O)cc1,-37.3%
4,Cc1ccccc1COC(=O)c1cc([N+](=O)[O-])ccc1N1CCOCC1,-37.5%
5,Cc1ccc(CNC(=O)CNS(=O)(=O)c2cccc3nsnc23)cc1,-18.7%
6,CCC(C)(C)NC(=O)c1cc(S(=O)(=O)N2CCc3ccccc32)cn1C,14.8%
7,NC(=O)/C(=C/c1cccnc1)NC(=O)c1ccccc1,4.1%
8,CC(NC(=O)c1ccc2ccccc2n1)c1ccccc1 (stereo not given),-34.3%
9,O=C(CCCCCn1c(=S)[nH]c2ccc(N3CCOCC3)cc2c1=O)NCc1ccccc1,2.3%
10,COc1cccc(-n2nnc3c(=O)n(CC(=O)N4CCCCC4)cnc32)c1,-13.7%
11,COCCN(C(=O)C(=O)NC1CCCC1)C(C(=O)NC1CCCC1)c1ccccc1F (stereo not given),-25.2%
12,CCOC(=O)c1c(CCl)nc2ccccc2c1C,-9.2%
13,COc1ccc(CNCc2cc(OC)ccc2OC)cc1,-19.6%
14,O=C(N/N=C/c1ccc2c(c1)OCO2)c1ccc2c(c1)OCO2,-42.6%
15,CN1C(=O)/C(=C/c2cccc(Cl)c2)Sc2ccc(C(=O)NCc3cccnc3)cc21,4.4%
16,O=C(CCC(=O)N(c1cccc(F)c1)C(C(=O)NC1CCCC1)c1ccncc1)Nc1cccnc1 (stereo not given),-42.2%
17,COc1cccc2cc(-c3cc(=O)oc4ccc(OCC(C)=O)cc34)oc12,39%
18,Cc1cc(Sc2nnc(/N=C/N(C)C)s2)c2ccccc2n1,46.4% (active)
19,N#C/C(=C\c1ccc([N+](=O)[O-])cc1)c1nc(C2CC2)cs1,-14.9%
20,O=C(c1ccco1)N1CCN(c2nc(C3CC3)nc3c2nnn3Cc2ccccc2Cl)CC1,44.4% (active)
21,Cn1c(=O)oc2cc(S(=O)(=O)NCCC(=O)N3CCN(c4ccccc4)CC3)ccc21,-5.7%
22,CCOC(=O)c1c(/N=C/c2cc([N+](=O)[O-])ccc2O)sc(C)c1C,-20.3%
23,COc1ccc(OC)c(NC(=O)c2cc(-c3cc(Cl)ccc3O)n[nH]2)c1,61.4% (active)
24,NC(=Nc1ccc(Cl)cc1)c1ccccc1,-49%
25,Cc1ccc(CSc2nccc(-c3c(C)nc4ccccn34)n2)cc1,27%

row,SMILES,inhibition
1,COc1cc(C(=O)Nc2scc(-c3ccccc3)c2C(=O)O)cc(OC)c1OC,-21.1%
2,CCCC1C(C#N)=C(N)Oc2n[nH]c(C(C)(C)C)c21 (stereo not given),-47.4%
3,COc1ccc(-c2nnc(SCC(=O)N(Cc3ccccc3)C(C)(C)C)o2)cc1OC,58.8% (active)
4,CCc1ccnc(NC(=O)NS(=O)(=O)c2ccc(C)cc2)c1,-11.9%
5,COc1cccc(/C=N/Nc2ncnc(N)c2[N+](=O)[O-])c1OC,53.3%
6,CCOC(=O)N1CCN(C(=O)c2ccc(Cn3c(=S)[nH]c4cc(OCC)c(OCC)cc4c3=O)cc2)CC1,19.9%
7,Cc1cc(C)c2nc(NC(=O)c3ccc([N+](=O)[O-])o3)sc2c1,37.8%
8,CN(/N=C/c1cc(Cl)ccc1O)C1=NS(=O)(=O)c2ccccc21,30.8% (active)
9,CC1CCCC(NC(=O)c2ccc(CNc3c(N4CCCC4)c(=O)c3=O)cc2)C1C (stereo not given),-28.2%
10,CC(=O)c1c(C)nc(-c2ccccc2)nc1NC(=O)C(C)C,-18%
11,O=C(O)CCCCCN1C(=O)C2CCCCC2C1=O (stereo not given),-26.7%
12,Cc1ccccc1-c1nc(-c2ccccn2)no1,11.7%
13,Oc1c(Br)cc(C=Nc2ccc3nc(-c4ccccc4)[nH]c3c2)c(O)c1Br,33.9%
14,O=C(Cn1ncc(Cl)c(Cl)c1=O)N1CCN(S(=O)(=O)c2ccc3ccccc3c2)CC1,48.9%
15,CCCCCc1ccc(-c2ccc(/C=C/C(=O)O)cc2)nc1,-27.7%
16,CCOc1ccc(S(=O)(=O)Nc2cc(C)ccn2)c2ccccc12,5.2%
17,CC(=O)Nc1cccc(NC(=O)c2ccc(C(=O)Nc3cccc(NC(C)=O)c3)nc2)c1,-19.3%
18,COc1ccc(Cl)cc1NC(=O)N(C)Cc1c(C)nn(C)c1C,-24.6%
19,CN(Cc1c(C(=O)N(C)Cc2ccccc2)nc2ccccn12)CC1Cc2ccccc2O1 (stereo not given),64.7% (active)
20,COc1cccc(NC(=S)N2c3ccccc3CC2C)c1 (stereo not given),-26.6%
21,CCN1C(=O)S/C(=C/c2ccc(Sc3nc4ccccc4[nH]3)o2)C1=O,38.6%
22,CCOc1ccc(OCc2ccc(C(=O)NC(C)C)o2)cc1,-2.6%
23,COC(=O)C1CC(c2ccc(Cl)cc2)=NO1 (stereo not given),-38.4%
24,CC1(C)SC(=S)N(/N=C/c2ccccc2O)C1N(O)C(=O)Nc1ccccc1 (stereo not given),-1.1%
25,COc1ccccc1NC(=S)NCCc1c[nH]c2ccccc12,86% (active)

row,SMILES,inhibition
1,Cc1sc(NC(=O)c2ccccc2)c(C#N)c1-c1ccccc1,-17.1%
2,COc1cc(NC(=O)COc2ccc(-n3ccnc3)cc2)cc(OC)c1,39.3%
3,Cc1[nH]n(-c2ccc(Br)cc2)c(=O)c1/C=N/NC(=O)c1ccccc1,69%
4,CCOC(=O)N1CCN(C(=O)c2cn(C)c3ccc(S(=O)(=O)N4CCOCC4)cc3c2=O)CC1,-11%
5,O=C(Cc1ccc(F)cc1)Nc1nccs1,-24.2%
6,COc1cc2ncnc(Nc3ccc4c(c3)OCO4)c2cc1OC,16.8%
7,COCCN=c1scc(-c2ccc3c(c2)NC(=O)CO3)n1/N=C(\C)c1ccc(O)cc1,-6.7%
8,COc1ccc(-c2ccc(SC)nn2)cc1,-8.7%
9,CCCCc1ccc(NC(=O)C(=O)NCCN2CCN(Cc3ccc([N+](=O)[O-])cc3)CC2)cc1,34.7% (active)
10,N=C1SC(CC(=O)Nc2ccc([N+](=O)[O-])cc2)C(=O)N1c1ccccc1 (stereo not given),-6.5%
11,COc1ccc(/C=N/Nc2nncn2N)cc1Br,-19.1%
12,O=C(CP(=O)(c1ccccc1)c1ccccc1)Nc1cccc(CP(=O)(c2ccccc2)c2ccccc2)c1,7.2%
13,C=C1CC2C=C(NC(C)=O)CC(C1)C2 (stereo not given),-6.6%
14,C/C(=N\NC(=O)c1ccccn1)c1ccc(C(=O)O)s1,6.8%
15,FC(F)(F)c1cnc(NNC(=S)Nc2ccc(Cl)cc2)c(Cl)c1,104% (active)
16,O=C1c2ccccc2C(=O)C12OC2c1ccc(Cl)cc1 (stereo not given),81.6% (active)
17,CCNC(=O)C1CCCc2c1[nH]c1ccc(Cl)cc21 (stereo not given),-25.3%
18,COc1ccccc1-[n+]1c(C)cc(/C=C2\Sc3ccccc3N2C)cc1C,28.9%
19,Cc1cc(C(=O)CCl)c(C)n1CC1COc2ccccc2O1 (stereo not given),51.3% (active)
20,CCN(CCn1cccn1)Cc1cn[nH]c1-c1cccc2ccccc12,-11.1%
21,C=CCSC1=C(C#N)C(c2ccccc2Cl)C(C(=O)c2cccs2)C(O)(C(F)(F)F)N1 (stereo not given),63.3%
22,O=C(Nc1nc2c(F)cc(F)cc2s1)c1ccco1,-3.5%
23,CCC(=O)Nc1nc2ccccc2n1Cc1ccccc1,23.4%
24,COc1ccccc1C(=O)O/N=C(\N)c1ccccn1,-10%
25,Oc1c(N=Nc2ccc(F)cc2)ccc2ccccc12,-69.9%

# Reference: PubChem BioAssay AID1578 (Sanford-Burnham Center for Chemical Genomics, 2009)
